Results filed as inconclusive are left out. The source made the active and inactive calls. Calls follow the shape of the dose curve; as a rule, active = well fitted curve in the direction sought with a large enough effect; inconclusive = small, poorly fitted or top-dose-only effect, or another doubt; inactive = no such curve, though single readings can be large; an effect the other way counts as inactive or inconclusive.
How the values were obtained:
HACAT = assay: qHTS assay to identify novel small-molecules to repurpose for Merkel cell carcinoma treatment (AID 1296009); conditions: MCC and control cell lines, CellTiter-Glo viability, 72 h; at 44.8 µM (top of the series) unless noted; also: nearly all actives have a fitted effect of over 60% in size
Procedure, shortened: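 Cell viability measured by CellTiter-Glo following 72 hr compound treatment at 37 degree celsius, with NPC and MIPE libraries tested in 8- and 11-point concentration series.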

C33A = assay: Primary qHTS to identify gynecologic anti-cancer compounds using libraries of approved drugs and bioactive compounds (AID 1345084); conditions: Gynecologic cancer cell panel viability, ATPlite luminescence, 48 h; series mostly up to 57.5 µM; also: % is scaled to controls: 0 for no effect and ±100 for the full control effect; nearly all actives have a fitted effect of over 55% in size
Procedure, shortened: (§1)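 Cells, 1,000 per well, plated 16 h, then exposed 48 h at 37 C to compounds. Viability by ATPlite luminescence after 15 min at room temperature.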

CAOV3 = assay: as above; conditions: Gynecologic cancer cell panel viability, ATPlite luminescence, 48 h; series mostly up to 57.5 µM
Procedure, shortened: as §1

CASKI = assay: as above; conditions: Gynecologic cancer cell panel viability, ATPlite luminescence, 48 h; series mostly up to 57.5 µM
Procedure, shortened: as §1

Es-2 = assay: as above; conditions: Gynecologic cancer cell panel viability, ATPlite luminescence, 48 h; series mostly up to 57.5 µM
Procedure, shortened: as §1

HeLa = assay: as above; conditions: Gynecologic cancer cell panel viability, ATPlite luminescence, 48 h; series mostly up to 57.5 µM
Procedure, shortened: as §1

Hek293T = assay: as above; conditions: Gynecologic cancer cell panel viability, ATPlite luminescence, 48 h, control line for the selectivity index; series mostly up to 57.5 µM
Procedure, shortened: as §1

JEG-3 = assay: as above; conditions: Gynecologic cancer cell panel viability, ATPlite luminescence, 48 h; series mostly up to 57.5 µM
Procedure, shortened: as §1

OV90 = assay: as above; conditions: Gynecologic cancer cell panel viability, ATPlite luminescence, 48 h; series mostly up to 57.5 µM
Procedure, shortened: as §1

PA-1 = assay: as above; conditions: Gynecologic cancer cell panel viability, ATPlite luminescence, 48 h; series mostly up to 57.5 µM
Procedure, shortened: as §1

SKOV3 = assay: as above; conditions: Gynecologic cancer cell panel viability, ATPlite luminescence, 48 h; series mostly up to 57.5 µM
Procedure, shortened: as §1

Tov-21-G = assay: as above; conditions: Gynecologic cancer cell panel viability, ATPlite luminescence, 48 h; series mostly up to 57.5 µM
Procedure, shortened: as §1

Tov112D = assay: as above; conditions: Gynecologic cancer cell panel viability, ATPlite luminescence, 48 h; series mostly up to 57.5 µM
Procedure, shortened: as §1

C/C=C(\C)C(=O)OCC1OC(OC2OC(CO)C(O)C(O)C2O)C(O)C(O)C1O (centres undefined)
inactive: outcome (HACAT) inactive [at 17.4 µM] | Potency (C33A) | Potency (CAOV3) | outcome (CASKI) | Potency (Es-2) | Potency (HeLa) | Potency (Hek293T) | Potency (JEG-3) | Potency (OV90) | Potency (PA-1) | Potency (SKOV3) | Potency (Tov-21-G) | Potency (Tov112D)

CC(=O)OC(C)C(C)(O)C(=O)O[C@@H]1CC[C@]2(C)CC(=O)C(=C(C)C)C[C@H]2[C@]1(C)OC(C)=O (some centres undefined)
inactive: outcome (HACAT) inactive [at 17.4 µM] | Potency (C33A) | Potency (CAOV3) | outcome (CASKI) | Potency (Es-2) | Potency (HeLa) | Potency (Hek293T) | Potency (JEG-3) | Potency (OV90) | Potency (PA-1) | Potency (SKOV3) | Potency (Tov-21-G) | Potency (Tov112D)

C=C(COC(=O)C(C)C)C1Oc2cc(C(C)=O)ccc2C1OC(=O)C(C)C (centres undefined)
inactive: outcome (HACAT) | Potency (C33A) | Potency (CAOV3) | outcome (CASKI) | Potency (Es-2) | Potency (HeLa) | Potency (Hek293T) | Potency (JEG-3) | Potency (OV90) | Potency (PA-1) | Potency (SKOV3) | Potency (Tov-21-G) | Potency (Tov112D)

O=C(O)C[C@H]1CCC(=O)[C@@H]1C/C=C\CCO
inactive: outcome (HACAT) | Potency (C33A) | Potency (CAOV3) | outcome (CASKI) | Potency (Es-2) | Potency (HeLa) | Potency (Hek293T) | Potency (JEG-3) | Potency (OV90) | Potency (PA-1) | Potency (SKOV3) | Potency (Tov-21-G) | Potency (Tov112D)

O=C(O)[C@H]1Cc2ccccc2CN1
inactive: outcome (HACAT) inactive [at 4.96 µM] | activity change, negative = cytotoxicity (C33A) -12.5% [at 6.55 µM] | activity change, negative = cytotoxicity (CAOV3) 20.2% [at 6.55 µM] | activity change, negative = cytotoxicity (CASKI) -0.242% [at 6.55 µM] | activity change, negative = cytotoxicity (Es-2) -0.653% [at 6.55 µM] | activity change, negative = cytotoxicity (HeLa) 1.2% [at 6.55 µM] | activity change, negative = cytotoxicity (Hek293T) 13.1% [at 6.55 µM] | activity change, negative = cytotoxicity (JEG-3) 1.96% [at 6.55 µM] | activity change, negative = cytotoxicity (OV90) 0.2% [at 6.55 µM] | activity change, negative = cytotoxicity (PA-1) 3.48% [at 6.55 µM] | activity change, negative = cytotoxicity (SKOV3) 14.2% [at 6.55 µM] | activity change, negative = cytotoxicity (Tov-21-G) 4.78% [at 6.55 µM] | activity change, negative = cytotoxicity (Tov112D) 19.2% [at 6.55 µM]

C=CCc1cc(OC)c(OC(C)C(O)c2ccc(O)c(OC)c2)c(OC)c1 (centres undefined)
inactive: outcome (HACAT) | Potency (C33A) | Potency (CAOV3) | outcome (CASKI) | Potency (Es-2) | Potency (HeLa) | Potency (Hek293T) | Potency (JEG-3) | Potency (OV90) | Potency (PA-1) | Potency (SKOV3) | Potency (Tov-21-G) | Potency (Tov112D)

CC1C2=CC(=O)OC2(O)CC2C1CCC1C(C)(C)CCC(O)C21C (centres undefined)
inactive: outcome (HACAT) | Potency (C33A) | Potency (CAOV3) | outcome (CASKI) | Potency (Es-2) | Potency (HeLa) | Potency (Hek293T) | Potency (JEG-3) | Potency (OV90) | Potency (PA-1) | Potency (SKOV3) | Potency (Tov-21-G) | Potency (Tov112D)

O=C(/C=C/c1ccc(O)cc1)OC[C@H]1O[C@@H](O/C(=C\c2ccccc2)C(=O)O)[C@H](O)[C@@H](O)[C@@H]1O
inactive: outcome (HACAT) inactive [at 17.4 µM] | Potency (C33A) | Potency (CAOV3) | outcome (CASKI) | Potency (Es-2) | Potency (HeLa) | Potency (Hek293T) | Potency (JEG-3) | Potency (OV90) | Potency (PA-1) | Potency (SKOV3) | Potency (Tov-21-G) | Potency (Tov112D)

O=C1OC(c2ccc(O)cc2)C(O)=C1Cc1ccccc1 (centres undefined)
inactive: outcome (HACAT) | Potency (C33A) | Potency (CAOV3) | outcome (CASKI) | Potency (Es-2) | Potency (HeLa) | Potency (Hek293T) | Potency (JEG-3) | Potency (OV90) | Potency (PA-1) | Potency (SKOV3) | Potency (Tov-21-G) | Potency (Tov112D)

Cc1cc(OCCN2CCOCC2)nn1-c1ccc2ccccc2c1
inactive: outcome (HACAT) | Potency (C33A) | Potency (CAOV3) | outcome (CASKI) | Potency (Es-2) | Potency (HeLa) | Potency (Hek293T) | Potency (JEG-3) | Potency (OV90) | Potency (PA-1) | Potency (SKOV3) | Potency (Tov-21-G) | Potency (Tov112D)

COc1cccc(C(=O)NCCNc2nc3cc(C)cc(C)c3cc2C#N)c1
inactive: outcome (HACAT) | Potency (C33A) | Potency (CAOV3) | outcome (CASKI) | Potency (Es-2) | Potency (HeLa) | Potency (Hek293T) | Potency (JEG-3) | Potency (OV90) | Potency (PA-1) | Potency (SKOV3) | Potency (Tov-21-G) | Potency (Tov112D)

C=CC(C)(O)CC/C=C(\C)COC1O[C@H](CO)[C@@H](O)[C@H](O)[C@H]1O (some centres undefined)
inactive: outcome (HACAT) | Potency (C33A) | Potency (CAOV3) | outcome (CASKI) | Potency (Es-2) | Potency (HeLa) | Potency (Hek293T) | Potency (JEG-3) | Potency (OV90) | Potency (PA-1) | Potency (SKOV3) | Potency (Tov-21-G) | Potency (Tov112D)

CC(=O)O[C@H]1[C@H](OC(=O)C(C)C)[C@]2(C)OC3(CC[C@]2(C)[C@H]2CCC[C@]4(CO4)[C@]12C)COC(=O)C3 (some centres undefined)
inactive: outcome (HACAT) inactive [at 17.4 µM] | Potency (C33A) | Potency (CAOV3) | outcome (CASKI) | Potency (Es-2) | Potency (HeLa) | Potency (Hek293T) | Potency (JEG-3) | Potency (OV90) | Potency (PA-1) | Potency (SKOV3) | Potency (Tov-21-G) | Potency (Tov112D)

— PubChem BioAssay (NCATS)
